Data published in PubChem BioAssay AID687001 (Broad Institute, 2013).
Potency and affinity values are given separately. Calls of active or inactive are those of the source.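 The calls were made as follows: active = signal-lowering compounds whose fitted half-maximal concentration is at or below twice the top tested dose in every run; inconclusive = runs disagree, flat 30 to 70% inhibition, or poor curve fit; inactive = the rest.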

target: Protein S100-A4 (Homo sapiens) (UniProt P26447); assay: S100A4-myosin IIA binding inhibitor potency, dose response, biochemical, fluorescence polarization, cherry-picked hits (AID 687001); settings: FP, S100A4/TAMRA-myosin IIA peptide binding; series mostly up to 11 µM
Sequence (P26447 whole entry, looked up): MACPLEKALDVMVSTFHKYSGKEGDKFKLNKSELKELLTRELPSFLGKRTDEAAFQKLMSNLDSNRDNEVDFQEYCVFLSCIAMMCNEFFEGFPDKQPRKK

outcome, inactive:
C[C@@H]1CN([C@@H](C)CO)S(=O)(=O)c2ccc(-c3cccc(C#N)c3)cc2O[C@@H]1CN(C)C(=O)c1ccc(F)cc1, O=C(C[C@@H]1CC[C@@H](NC(=O)Cc2cccnc2)[C@H](CO)O1)Nc1ccc(-c2ccccc2)cc1, CCCCCn1c(C)c(CC(=O)Nc2ccc(Oc3cccnc3)c(C)c2)c2ccccc21, Cn1nc(C(F)(F)F)c(-c2ccc(Br)cc2)c1NC(=O)C1CCC1C(=O)O (stereo not drawn), CO[C@H]1CN(C)C(=O)c2ccc(NS(=O)(=O)c3ccccc3)cc2OC[C@H](C)N(Cc2cccnc2)C[C@@H]1C, O=C(C[C@@H]1C[C@H]2c3cc(NS(=O)(=O)c4ccccc4)ccc3O[C@H]2[C@@H](CO)O1)N1CCOCC1, O=C(Nc1ccccc1F)N1C[C@@H]2[C@H](c3ccccc31)[C@@H](CO)N2C(=O)C1CCCC1, Cc1ccc(F)cc1NC(=O)CN1C(=O)NC(C)(c2ccc3c(c2)OCCO3)C1=O (stereo not drawn), C[C@@H]1CN([C@H](C)CO)S(=O)(=O)c2ccc(C3=CCCCC3)cc2O[C@@H]1CN(C)Cc1cncnc1, Cc1ccccc1S(=O)(=O)N1C[C@H](O)COC[C@@H]2O[C@@H](CC(=O)NCc3ccccc3Cl)CC[C@H]21, Cc1ccc(S(=O)(=O)N(C)C[C@@H]2OCCCC[C@@H](C)Oc3ccc(NS(C)(=O)=O)cc3C(=O)N([C@@H](C)CO)C[C@@H]2C)cc1, O=C(Nc1ccc2ccccc2c1)c1ccccc1Cl, COC(=O)c1ccc(Oc2nc(SC)nc(N(C)C)n2)cc1, CC=Cc1ccc2n(c1=O)C[C@H]1[C@H](CO)[C@@H](C(=O)NCC3CC3)[C@@H]2N1Cc1cccnc1 (mixture of isomers), CCCC(=O)Nc1ccc(C=C(C(C)=O)C(C)=O)cc1, CN(C)Cc1cn(CC[C@H]2CC[C@H](NC(=O)Cc3cccnc3)[C@H](CO)O2)nn1, COc1cc(/C=C/C(=O)OCC(=O)N2c3ccccc3NC(=O)C2(C)C)cc(OC)c1OC, CCc1cccc(C)c1NC(=O)COC(=O)C1CC(=O)N(CCc2ccc(OC)c(OC)c2)C1 (stereo not drawn), C[C@@H]1CN([C@H](C)CO)C(=O)c2cc(NC(=O)C3CC3)ccc2O[C@@H]1CN(C)C(=O)Nc1ccc2c(c1)OCO2, COc1ccc(CNC(=O)CNC(=O)[C@@H]2Cc3ccccc3CN2)cc1, COCCCNc1nc2ccccc2nc1NS(=O)(=O)c1cc(Cl)ccc1Cl, COc1cc2cnc(-c3ccccc3F)cc2cc1OC, CN(C(=O)c1ccc(Br)o1)C1CCCCC1
